{"source": "the supplement of paper PMC10338343", "note": "± gives the standard deviation."}
{"test_system": "MILI (PIWIL2) piRISC loaded with piRNA #1 (26 nt)", "assay": "pre-steady-state target cleavage rate (min^-1); guide: piRNA #1 5'p-UGAGGUAGUAGGUUGUAUAGUAUCCA; MIWI and MILI are mouse PIWI proteins and EfPiwi is from a freshwater sponge; tags in brackets are library labels; higher = faster piRNA-guided slicing of the target", "details": "auxiliary factor: 500 nM mouse GTSF1", "procedure,_shortened": "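The method was Cleave-'n-Seq, in which uncleaved targets from a transcribed, DNA-blocked target RNA library were sequenced after exposure to active affinity-purified piRISC carrying one synthetic guide, with or without GTSF1 partner protein. Reactions contained 0.1 nM library, 1 nM piRISC and, where present, 500 nM GTSF1 in HEPES–potassium acetate buffer at 33 °C for 0–8 or 0–960 min. Reads were normalised to depth and to weakly complementary targets, three trials were pooled, and k3 was capped at 0.0001 min^-1. The pre-steady-state cleavage rate came from a burst-and-steady-state fit.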"}
{"sequence": "GGAGACCAUAGUAUACAACCAACUACCUCA", "pre-steady-state target cleavage rate": "0.00718 ± 0.0021"}
{"sequence": "GGAGAGGACACUAUACAACCUACUACCUCA", "pre-steady-state target cleavage rate": "0.185 ± 0.016"}
{"sequence": "GGAGACCUAUGAUAUGAACGUUCUACCUCA", "pre-steady-state target cleavage rate": "< 0.0001"}
{"sequence": "GGAGACCUAUGAUAUGUUCCUACUACCUGCA", "pre-steady-state target cleavage rate": "< 0.0001"}
{"sequence": "GGAGAGGAUUCUAAACAACCUACUACCUCA", "pre-steady-state target cleavage rate": "0.149 ± 0.01"}
{"sequence": "GGAGACCUAUGUAUACAACCUAGCUACCUCA", "pre-steady-state target cleavage rate": "0.00713 ± 0.0027"}
{"sequence": "GGAGACCUAUAUAUACAACCUACUACCUCA", "pre-steady-state target cleavage rate": "0.0406 ± 0.0075"}
{"sequence": "GGAGACCUAACUAUACUACCUACUUCCUCA", "pre-steady-state target cleavage rate": "0.0587 ± 0.013"}
{"sequence": "GGAGACCAUACUAUACUACCUUCUACCUCA", "pre-steady-state target cleavage rate": "0.0171 ± 0.0044"}
{"sequence": "GGAGACCUAUGUAUACCACCUACUACCUCA", "pre-steady-state target cleavage rate": "0.0404 ± 0.0088"}
{"sequence": "GGAGACCUAACUAUUCAACGUACUACCUCA", "pre-steady-state target cleavage rate": "0.0113 ± 0.0053"}
{"sequence": "GGAGACCUAUGUAUACAACCUAGAUCCUCA", "pre-steady-state target cleavage rate": "0.00265 ± 0.0026"}
{"sequence": "GGAGACGAUACUAUACAACCUACAUGCUCA", "pre-steady-state target cleavage rate": "0.0563 ± 0.016"}
{"sequence": "GGAGUGGAUACUAUUCAACCUACUACCUCA", "pre-steady-state target cleavage rate": "0.179 ± 0.0081"}
{"sequence": "GGAGACCUUACUAUAGAACCUACUACCUGA", "pre-steady-state target cleavage rate": "0.0254 ± 0.0086"}
{"sequence": "GGAGACCUAUGAUAACAACCUACUAACCUCA", "pre-steady-state target cleavage rate": "0.00664 ± 0.002"}
{"sequence": "GGAGACCUUACUAUACAACCUACUACUCA", "pre-steady-state target cleavage rate": "0.216 ± 0.025"}
{"sequence": "GGAGACGUUACUAUACAACCUACUUCCUCA", "pre-steady-state target cleavage rate": "0.0496 ± 0.013"}
{"sequence": "GGAGACCUAUCAAUUCAACCUACUACCUCA", "pre-steady-state target cleavage rate": "0.00721 ± 0.0029"}
{"sequence": "GGAGACCUAUGUAUACAACCUACUAGCUCA", "pre-steady-state target cleavage rate": "0.0155 ± 0.0035"}
{"sequence": "GGAGACCUAUGAAUACAACCUACUACCUCC [g2:g18:cont:t1C]", "pre-steady-state target cleavage rate": "0.0111 ± 0.0027"}
{"sequence": "GGAGACCUUACUAUUCAACCUACUACCACA", "pre-steady-state target cleavage rate": "0.161 ± 0.016"}
{"sequence": "GGAGACCUAUCUAUACAUCCUACUAGCUCA", "pre-steady-state target cleavage rate": "0.125 ± 0.019"}
{"sequence": "GGAGACCAUUCUAUAGAACCUACUACCUCA", "pre-steady-state target cleavage rate": "0.116 ± 0.015"}
{"sequence": "GGAGACCUUACUAUACAAGGAUGAUGGAGA [g13:g22:cont:t1A]", "pre-steady-state target cleavage rate": "< 0.0001"}
{"sequence": "GGAGACCUAACUAUAGUACCUACUACCUCA", "pre-steady-state target cleavage rate": "0.122 ± 0.022"}
{"sequence": "GGAGACCUUACUAUAGAACGUACUACCUCA", "pre-steady-state target cleavage rate": "0.0109 ± 0.0021"}
{"sequence": "GGAGACCUUAGUAUACAACCUACUACCACA", "pre-steady-state target cleavage rate": "0.101 ± 0.013"}
{"sequence": "GGAGACCUAUGUAUUCAACCUACUACCUCA", "pre-steady-state target cleavage rate": "0.0588 ± 0.0091"}
{"sequence": "GGAGACCUAUGAUAUGAACCUACAACGUCA", "pre-steady-state target cleavage rate": "< 0.0001"}
{"sequence": "GGAGAGCAUACUAUACAACCUACUACCACA", "pre-steady-state target cleavage rate": "0.158 ± 0.018"}
{"sequence": "GGAGACCUAUGAAUACAAGCUACAACCUCA", "pre-steady-state target cleavage rate": "0.018 ± 0.0032"}
{"sequence": "GGAGUGGAUACUUUUCAACCUACUACCUCA", "pre-steady-state target cleavage rate": "0.156 ± 0.0072"}
{"sequence": "GGAGACCUAUGAAUACAACCUACCACCUCA", "pre-steady-state target cleavage rate": "0.00506 ± 0.0036"}
{"sequence": "GGAGACCAUACUAUACAACGAUGAUGGAGA [g12:g23:cont:t1A]", "pre-steady-state target cleavage rate": "< 0.0001"}
{"sequence": "GGAGACCUUACUAUACAACCUACCUACCUCA", "pre-steady-state target cleavage rate": "0.148 ± 0.015"}
{"sequence": "GGAGACCAUACUAUACAAGCUUCUACCUCA", "pre-steady-state target cleavage rate": "0.036 ± 0.007"}
{"sequence": "GGAGACCUAUGAAUACGACCUACUACCUCA", "pre-steady-state target cleavage rate": "0.00583 ± 0.0037"}
{"sequence": "GGAGACCUUACAAUACAACCUACUACGUCA", "pre-steady-state target cleavage rate": "0.0615 ± 0.009"}
{"sequence": "GGAGACCUUUCUAUACAACCAACUACCUCA", "pre-steady-state target cleavage rate": "0.00462 ± 0.0029"}
